Measurements from PubChem BioAssay.
Values without a mark were called inactive. Activity calls are given as the source filed them.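 Rule for the calls: active = normalized viability below 100% at a tested concentration; inactive = the rest.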

Assay: drug combination growth inhibition, ovarian cancer – cell-based, oncology-focused library, rucaparib conditional, profiling panel (AID 1508598)
Settings: patient-derived ovarian cancer cells, CellTiter-Glo viability, 144 h, active compounds read low
[1] = at 0.000305 µM, OCI-C5x cells, with rucaparib 10 µM, 100% = cells with rucaparib alone
[2] = at 0.000305 µM, OCI-C5x cells, without rucaparib
[3] = at 0.000305 µM, OCI-P5x cells, with rucaparib 20 µM, 100% = cells with rucaparib alone
[4] = at 0.000305 µM, OCI-P5x cells, without rucaparib
[5] = at 0.00122 µM, OCI-C5x cells, with rucaparib 10 µM, 100% = cells with rucaparib alone
[6] = at 0.00122 µM, OCI-C5x cells, without rucaparib
[7] = at 0.00122 µM, OCI-P5x cells, with rucaparib 20 µM, 100% = cells with rucaparib alone
[8] = at 0.00122 µM, OCI-P5x cells, without rucaparib
[9] = at 0.00488 µM, OCI-C5x cells, with rucaparib 10 µM, 100% = cells with rucaparib alone
[10] = at 0.00488 µM, OCI-C5x cells, without rucaparib
[11] = at 0.00488 µM, OCI-P5x cells, with rucaparib 20 µM, 100% = cells with rucaparib alone
[12] = at 0.00488 µM, OCI-P5x cells, without rucaparib
[13] = at 0.0195 µM, OCI-C5x cells, with rucaparib 10 µM, 100% = cells with rucaparib alone
[14] = at 0.0195 µM, OCI-C5x cells, without rucaparib
[15] = at 0.0195 µM, OCI-P5x cells, with rucaparib 20 µM, 100% = cells with rucaparib alone
[16] = at 0.0195 µM, OCI-P5x cells, without rucaparib
[17] = at 0.0781 µM, OCI-C5x cells, with rucaparib 10 µM, 100% = cells with rucaparib alone
[18] = at 0.0781 µM, OCI-C5x cells, without rucaparib
[19] = at 0.0781 µM, OCI-P5x cells, with rucaparib 20 µM, 100% = cells with rucaparib alone
[20] = at 0.0781 µM, OCI-P5x cells, without rucaparib
[21] = at 0.313 µM, OCI-C5x cells, with rucaparib 10 µM, 100% = cells with rucaparib alone
[22] = at 0.313 µM, OCI-C5x cells, without rucaparib
[23] = at 0.313 µM, OCI-P5x cells, with rucaparib 20 µM, 100% = cells with rucaparib alone
[24] = at 0.313 µM, OCI-P5x cells, without rucaparib
[25] = at 1.25 µM, OCI-C5x cells, with rucaparib 10 µM, 100% = cells with rucaparib alone
[26] = at 1.25 µM, OCI-C5x cells, without rucaparib
[27] = at 1.25 µM, OCI-P5x cells, with rucaparib 20 µM, 100% = cells with rucaparib alone
[28] = at 1.25 µM, OCI-P5x cells, without rucaparib
[29] = at 5 µM, OCI-C5x cells, with rucaparib 10 µM, 100% = cells with rucaparib alone
[30] = at 5 µM, OCI-C5x cells, without rucaparib
[31] = at 5 µM, OCI-P5x cells, with rucaparib 20 µM, 100% = cells with rucaparib alone
[32] = at 5 µM, OCI-P5x cells, without rucaparib

COc1cc([C@H]2c3cc4c(cc3[C@@H](O[C@@H]3O[C@@H]5CO[C@@H](c6cccs6)O[C@H]5[C@H](O)[C@H]3O)[C@H]3COC(=O)[C@H]23)OCO4)cc(OC)c1O
viability [1]: 104%
viability [2]: 117%
viability [3]: 100%
viability [4]: 116%
viability [5]: 115%
viability [6]: 111%
viability [7]: 102%
viability [8]: 109%
viability [9]: 97.4% (active)
viability [10]: 104%
viability [11]: 100%
viability [12]: 109%
viability [13]: 73.9% (active)
viability [14]: 81.6% (active)
viability [15]: 102%
viability [16]: 102%
viability [17]: 63.2% (active)
viability [18]: 73.7% (active)
viability [19]: 87.9% (active)
viability [20]: 60.7% (active)
viability [21]: 78.4% (active)
viability [22]: 56.8% (active)
viability [23]: 71% (active)
viability [24]: 35.6% (active)
viability [25]: 33.4% (active)
viability [26]: 21.2% (active)
viability [27]: 54.6% (active)
viability [28]: 23.6% (active)
viability [29]: 8.34% (active)
viability [30]: 7.07% (active)
viability [31]: 12.4% (active)
viability [32]: 7.92% (active)

COc1cccc(-c2cc(F)ccc2[C@H]2Cc3nc(N)nc(C)c3C(=O)N2)n1
viability [1]: 108%
viability [2]: 122%
viability [3]: 108%
viability [4]: 113%
viability [5]: 117%
viability [6]: 135%
viability [7]: 101%
viability [8]: 112%
viability [9]: 134%
viability [10]: 141%
viability [11]: 53.5% (active)
viability [12]: 34.2% (active)
viability [13]: 93.9% (active)
viability [14]: 41.2% (active)
viability [15]: 16.9% (active)
viability [16]: 8.17% (active)
viability [17]: 23.6% (active)
viability [18]: 13.1% (active)
viability [19]: 10.3% (active)
viability [20]: 7.46% (active)
viability [21]: 11.3% (active)
viability [22]: 8.63% (active)
viability [23]: 6.73% (active)
viability [24]: 5.16% (active)
viability [25]: 10.2% (active)
viability [26]: 7.01% (active)
viability [27]: 5.14% (active)
viability [28]: 4.54% (active)
viability [29]: 9.37% (active)
viability [30]: 7.01% (active)
viability [31]: 4.5% (active)
viability [32]: 3.25% (active)

CCC1=CC2CN(C1)Cc1c([nH]c3ccccc13)[C@@](C(=O)OC)(c1cc3c(cc1OC)N(C)[C@H]1[C@@](O)(C(=O)OC)[C@H](OC(C)=O)[C@]4(CC)C=CCN5CC[C@@]31[C@H]54)C2 (stereo partly drawn)
viability [1]: 110%
viability [2]: 106%
viability [3]: 1.99% (active)
viability [4]: 2.91% (active)
viability [5]: 94.4% (active)
viability [6]: 70.1% (active)
viability [7]: 1.29% (active)
viability [8]: 1.02% (active)
viability [9]: 50.6% (active)
viability [10]: 43.8% (active)
viability [11]: 52.9% (active)
viability [12]: 20.3% (active)
viability [13]: 39.2% (active)
viability [14]: 33.7% (active)
viability [15]: 50.5% (active)
viability [16]: 16.3% (active)
viability [17]: 40.3% (active)
viability [18]: 22.9% (active)
viability [19]: 49.1% (active)
viability [20]: 13.6% (active)
viability [21]: 33.8% (active)
viability [22]: 23.8% (active)
viability [23]: 46.6% (active)
viability [24]: 12.6% (active)
viability [25]: 39.7% (active)
viability [26]: 21.7% (active)
viability [27]: 45.2% (active)
viability [28]: 11.4% (active)
viability [29]: 36.1% (active)
viability [30]: 22.2% (active)
viability [31]: 41.7% (active)
viability [32]: 8.33% (active)

CCCCCOC(=O)Nc1nc(=O)n([C@@H]2O[C@H](C)[C@@H](O)C2O)cc1F (stereo partly drawn)
viability [1]: 114%
viability [2]: 111%
viability [3]: 115%
viability [4]: 116%
viability [5]: 119%
viability [6]: 120%
viability [7]: 123%
viability [8]: 115%
viability [9]: 111%
viability [10]: 126%
viability [11]: 115%
viability [12]: 123%
viability [13]: 126%
viability [14]: 113%
viability [15]: 115%
viability [16]: 123%
viability [17]: 101%
viability [18]: 111%
viability [19]: 121%
viability [20]: 118%
viability [21]: 106%
viability [22]: 109%
viability [23]: 115%
viability [24]: 123%
viability [25]: 105%
viability [26]: 117%
viability [27]: 113%
viability [28]: 116%
viability [29]: 107%
viability [30]: 114%
viability [31]: 121%
viability [32]: 122%
